Of roughly 8,800 targets only a part is listed; those with a hit were picked by preference. About 0.5% of all pairs of compound and target were hits. Values without a mark were called inactive.
Key:
Experiment in all cases: log2 fold change, soluble protein after heating vs DMSO (PISA); higher = thermal stabilisation; K562 lysate, 10 uM; active = over 0.2 and 3.5 SD of the protein, either way, in both replicates (recomputed)
erlotinib = compound: C#Cc1cccc(Nc2ncnc3cc(OCCOC)c(OCCOC)cc23)c1 [erlotinib]
In short: (§1)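 Thermal stability, expressed as log-two fold change relative to solvent controls, is given from duplicates. Crude K562 extract in PBS pH 7.4 with 1 mM MgCl2, at 1 mg/mL protein, was treated with 10 μM compound for 30 min and heated in aliquots for 3 min across 48°C-58°C. After pooling, adjustment to 0.5% NP-40 at 4°C and centrifugation at 21,000xg for 90 min, supernatant protein was measured by TMTpro 16plex LC-MS/MS with channel sums equalised.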

[1] = compound: C/C(=N\NC(=O)C1=CC(=CC=C1)S(=O)(=O)N2CCOCC2)/C3=C(C=CC(=C3)Cl)O
In short: as §1

[2] = compound: C1=CC(=CC=C1C2=NC3=C(N2)C=C(C=C3)C(=O)N)OC4=CC=C(C=C4)Cl
In short: as §1

[3] = compound: C1=CC2=C(C=CC(=C2)/C=C\3/C(=O)NC(=NCC4=CC=CS4)S3)N=C1
In short: as §1

[4] = compound: C1=CC2=NC=CN=C2C=C1/C=C/3\C(=O)NC(=O)S3
In short: as §1

[5] = compound: C1=CC=C(C=C1)C2=NC(=C(N2)C3=CC=NC=C3)C4=CC(=C(C=C4)Cl)O
In short: as §1

[6] = compound: C1=CC=C2C(=C1)C3=NNC4=CC=CC(=C43)C2=O
In short: as §1

[7] = compound: C1CCN(C1)C(=O)NC2=CC=CC(=C2)NC3=NC=C(C(=N3)NCCC4=CN=CN4)Br
In short: as §1

[8] = compound: C1CN(CCC1(CC2=CC=C(C=C2)Cl)N)C3=NC=NC4=C3C=CN4
In short: as §1

IRAK-1-4 Inhibitor I = compound: C1COCCN1CCN2C3=CC=CC=C3N=C2NC(=O)C4=CC(=CC=C4)[N+](=O)[O-] [IRAK-1-4 Inhibitor I]
In short: as §1

ibrutinib = compound: C=CC(=O)N1CCC[C@@H](n2nc(-c3ccc(Oc4ccccc4)cc3)c3c(N)ncnc32)C1 [ibrutinib]
In short: as §1

[9] = compound: CC(=O)c1cnc2ccc(-c3cc(Cl)c(O)c(Cl)c3)nc2c1N[C@H]1CC[C@H](CN(C)C)CC1
In short: as §1

ralimetinib = compound: CC(C)(C)Cn1c(N)nc2ccc(-c3[nH]c(C(C)(C)C)nc3-c3ccc(F)cc3)nc21 [ralimetinib]
In short: as §1

[10] = compound: CC(C)(O)CC(=O)NCCn1ccc2ncnc(Nc3ccc(Oc4cccc(C(F)(F)F)c4)c(Cl)c3)c21
In short: as §1

[11] = compound: CC(C)C1=C2N=C(C=C(N2N=C1)NCC3=CC=CC=C3)NCCCCCCN
In short: as §1

[12] = compound: CC1=C(C(CC(=O)N1)C2=CC=C(C=C2)C(F)(F)F)C(=O)NC3=C(C=C4C(=C3)C=NN4)F
In short: as §1

[13] = compound: CC1=C(C2=C(C=C1)C(=O)C3=CC=CC=C3N2CCCN)C
In short: as §1

[14] = compound: CC1=C(C=C(C=C1)NC(=O)C2=CC(=CC=C2)C(C)(C)C#N)NC3=CC4=C(C=C3)N=CN(C4=O)C
In short: as §1

[15] = compound: CC1=C(C=C(C=C1)NC(=O)C2=CC(=CC=C2)N(C)C)NC(=O)C3=CC=C(C=C3)O
In short: as §1

[16] = compound: CC1=CC=C(C=C1)SC2=C3C=C(SC3=CN=C2)C(=O)N
In short: as §1

Sequence of UniProt Q92759 (Q92759 whole entry, looked up): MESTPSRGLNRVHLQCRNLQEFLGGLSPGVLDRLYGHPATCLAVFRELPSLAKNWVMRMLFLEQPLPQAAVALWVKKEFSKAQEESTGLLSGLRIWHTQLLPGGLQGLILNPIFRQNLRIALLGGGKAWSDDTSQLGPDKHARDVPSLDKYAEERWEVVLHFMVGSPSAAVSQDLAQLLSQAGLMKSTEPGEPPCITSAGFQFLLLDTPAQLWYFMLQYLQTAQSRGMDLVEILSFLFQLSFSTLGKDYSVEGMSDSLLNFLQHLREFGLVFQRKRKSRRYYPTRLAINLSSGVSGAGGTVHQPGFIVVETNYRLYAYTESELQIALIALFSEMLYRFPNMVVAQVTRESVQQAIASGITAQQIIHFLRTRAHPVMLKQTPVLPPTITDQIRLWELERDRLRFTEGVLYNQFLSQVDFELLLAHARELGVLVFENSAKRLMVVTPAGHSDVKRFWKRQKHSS
Sequence of UniProt Q9NSE4 (Q9NSE4 whole entry, looked up): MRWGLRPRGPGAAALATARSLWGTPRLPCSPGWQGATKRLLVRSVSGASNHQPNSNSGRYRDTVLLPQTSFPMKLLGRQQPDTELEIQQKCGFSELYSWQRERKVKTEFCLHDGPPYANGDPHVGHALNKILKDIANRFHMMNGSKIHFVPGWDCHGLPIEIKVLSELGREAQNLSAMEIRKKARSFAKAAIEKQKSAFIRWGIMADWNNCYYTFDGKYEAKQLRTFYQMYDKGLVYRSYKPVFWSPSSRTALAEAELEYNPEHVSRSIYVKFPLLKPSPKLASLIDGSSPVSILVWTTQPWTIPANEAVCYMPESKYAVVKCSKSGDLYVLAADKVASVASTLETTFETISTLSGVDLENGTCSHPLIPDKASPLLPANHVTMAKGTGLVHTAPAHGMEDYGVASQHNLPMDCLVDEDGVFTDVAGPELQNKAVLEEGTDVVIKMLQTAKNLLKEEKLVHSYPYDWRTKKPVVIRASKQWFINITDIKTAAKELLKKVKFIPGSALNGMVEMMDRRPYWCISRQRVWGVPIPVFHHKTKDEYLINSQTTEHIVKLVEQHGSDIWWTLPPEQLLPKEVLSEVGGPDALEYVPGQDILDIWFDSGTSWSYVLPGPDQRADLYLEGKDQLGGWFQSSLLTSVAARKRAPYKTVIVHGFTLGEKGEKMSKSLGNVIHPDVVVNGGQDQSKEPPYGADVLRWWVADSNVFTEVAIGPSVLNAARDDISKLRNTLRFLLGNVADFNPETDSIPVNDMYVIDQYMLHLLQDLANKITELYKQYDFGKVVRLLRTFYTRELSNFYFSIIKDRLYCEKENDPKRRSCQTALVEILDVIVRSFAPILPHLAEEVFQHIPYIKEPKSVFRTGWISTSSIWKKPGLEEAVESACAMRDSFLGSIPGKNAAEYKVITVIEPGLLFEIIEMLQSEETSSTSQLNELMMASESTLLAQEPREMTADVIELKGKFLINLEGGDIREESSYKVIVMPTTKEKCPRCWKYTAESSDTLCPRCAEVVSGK
Sequence of UniProt Q7Z5Y7 (Q7Z5Y7 whole entry, looked up): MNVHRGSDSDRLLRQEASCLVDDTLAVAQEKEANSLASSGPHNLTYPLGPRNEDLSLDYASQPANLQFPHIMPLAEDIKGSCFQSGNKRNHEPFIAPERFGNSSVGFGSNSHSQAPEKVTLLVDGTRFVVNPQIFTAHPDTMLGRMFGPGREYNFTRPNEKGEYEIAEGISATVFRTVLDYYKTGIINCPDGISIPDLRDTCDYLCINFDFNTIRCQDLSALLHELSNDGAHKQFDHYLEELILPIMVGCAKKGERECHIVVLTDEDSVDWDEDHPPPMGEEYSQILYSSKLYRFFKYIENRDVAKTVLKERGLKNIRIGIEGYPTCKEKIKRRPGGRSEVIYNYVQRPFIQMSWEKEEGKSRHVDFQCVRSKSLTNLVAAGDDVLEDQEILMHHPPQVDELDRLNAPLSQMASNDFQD
Sequence of UniProt P09211 (P09211 whole entry, looked up): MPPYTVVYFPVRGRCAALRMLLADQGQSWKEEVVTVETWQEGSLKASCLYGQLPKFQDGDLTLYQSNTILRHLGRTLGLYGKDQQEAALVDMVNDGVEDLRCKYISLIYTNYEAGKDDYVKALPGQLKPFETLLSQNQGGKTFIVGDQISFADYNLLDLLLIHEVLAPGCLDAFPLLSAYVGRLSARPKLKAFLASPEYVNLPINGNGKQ
Sequence of UniProt Q6P9B9 (Q6P9B9 whole entry, looked up): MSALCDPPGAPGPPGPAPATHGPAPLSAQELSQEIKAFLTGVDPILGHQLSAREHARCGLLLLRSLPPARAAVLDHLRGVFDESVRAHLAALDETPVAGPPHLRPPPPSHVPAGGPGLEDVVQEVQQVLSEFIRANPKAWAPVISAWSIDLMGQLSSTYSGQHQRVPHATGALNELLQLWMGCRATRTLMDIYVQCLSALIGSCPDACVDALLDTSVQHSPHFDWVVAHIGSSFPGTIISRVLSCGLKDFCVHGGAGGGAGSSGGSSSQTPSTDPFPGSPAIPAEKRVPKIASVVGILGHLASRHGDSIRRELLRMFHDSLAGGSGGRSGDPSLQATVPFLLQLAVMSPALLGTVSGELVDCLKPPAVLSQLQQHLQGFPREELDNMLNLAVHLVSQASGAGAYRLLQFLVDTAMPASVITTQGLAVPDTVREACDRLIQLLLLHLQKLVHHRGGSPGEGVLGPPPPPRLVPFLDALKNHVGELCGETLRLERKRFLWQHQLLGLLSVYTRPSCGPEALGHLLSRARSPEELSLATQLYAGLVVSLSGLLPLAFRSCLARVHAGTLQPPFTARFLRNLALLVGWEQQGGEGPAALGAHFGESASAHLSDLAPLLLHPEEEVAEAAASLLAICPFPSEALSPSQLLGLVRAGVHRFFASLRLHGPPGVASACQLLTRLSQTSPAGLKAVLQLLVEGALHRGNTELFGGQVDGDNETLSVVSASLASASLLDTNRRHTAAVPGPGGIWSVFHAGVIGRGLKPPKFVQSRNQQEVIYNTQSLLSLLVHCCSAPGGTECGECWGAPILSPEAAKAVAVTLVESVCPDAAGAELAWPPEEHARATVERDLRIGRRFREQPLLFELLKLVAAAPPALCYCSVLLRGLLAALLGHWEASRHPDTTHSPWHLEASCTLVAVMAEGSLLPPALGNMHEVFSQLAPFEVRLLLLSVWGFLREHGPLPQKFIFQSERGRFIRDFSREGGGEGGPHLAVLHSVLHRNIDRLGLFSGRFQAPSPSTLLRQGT
Sequence of UniProt Q9UBN7 (Q9UBN7 whole entry, looked up): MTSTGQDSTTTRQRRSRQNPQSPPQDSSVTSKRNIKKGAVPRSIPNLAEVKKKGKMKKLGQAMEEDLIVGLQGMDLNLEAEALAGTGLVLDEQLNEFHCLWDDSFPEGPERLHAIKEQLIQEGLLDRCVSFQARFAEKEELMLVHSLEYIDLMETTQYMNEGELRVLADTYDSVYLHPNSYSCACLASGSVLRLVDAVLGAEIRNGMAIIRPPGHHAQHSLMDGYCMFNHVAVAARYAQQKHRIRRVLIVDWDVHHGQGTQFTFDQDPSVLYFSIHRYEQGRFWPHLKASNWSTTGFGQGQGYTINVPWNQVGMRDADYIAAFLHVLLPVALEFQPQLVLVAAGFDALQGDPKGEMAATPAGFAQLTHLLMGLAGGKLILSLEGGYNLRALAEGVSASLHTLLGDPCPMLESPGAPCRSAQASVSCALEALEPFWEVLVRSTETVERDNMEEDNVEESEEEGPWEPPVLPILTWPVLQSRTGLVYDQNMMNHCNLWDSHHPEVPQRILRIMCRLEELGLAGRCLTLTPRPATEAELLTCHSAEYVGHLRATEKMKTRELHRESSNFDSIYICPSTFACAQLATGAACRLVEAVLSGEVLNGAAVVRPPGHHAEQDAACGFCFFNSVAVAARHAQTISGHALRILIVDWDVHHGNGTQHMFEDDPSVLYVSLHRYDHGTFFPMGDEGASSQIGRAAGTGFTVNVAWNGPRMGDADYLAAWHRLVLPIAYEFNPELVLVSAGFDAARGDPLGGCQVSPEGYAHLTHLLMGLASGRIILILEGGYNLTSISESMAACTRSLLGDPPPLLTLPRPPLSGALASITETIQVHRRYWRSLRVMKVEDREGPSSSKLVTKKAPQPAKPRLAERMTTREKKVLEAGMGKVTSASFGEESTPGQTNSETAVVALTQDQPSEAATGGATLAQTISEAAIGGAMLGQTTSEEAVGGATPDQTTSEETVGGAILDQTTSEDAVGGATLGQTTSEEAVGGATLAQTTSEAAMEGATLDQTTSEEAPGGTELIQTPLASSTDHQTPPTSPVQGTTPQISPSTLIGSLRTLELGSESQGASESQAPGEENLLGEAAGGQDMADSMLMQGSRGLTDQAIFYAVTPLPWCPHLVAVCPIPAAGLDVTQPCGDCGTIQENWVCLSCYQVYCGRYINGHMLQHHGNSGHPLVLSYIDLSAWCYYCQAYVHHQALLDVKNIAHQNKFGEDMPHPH
Sequence of UniProt P26583 (P26583 whole entry, looked up): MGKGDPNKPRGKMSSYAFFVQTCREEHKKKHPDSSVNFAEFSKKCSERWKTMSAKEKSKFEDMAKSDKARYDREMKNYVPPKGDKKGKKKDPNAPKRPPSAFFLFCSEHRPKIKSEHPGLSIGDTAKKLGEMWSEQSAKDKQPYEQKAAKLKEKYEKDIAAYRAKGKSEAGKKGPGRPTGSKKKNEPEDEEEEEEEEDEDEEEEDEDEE
Sequence of UniProt O14979 (O14979 whole entry, looked up): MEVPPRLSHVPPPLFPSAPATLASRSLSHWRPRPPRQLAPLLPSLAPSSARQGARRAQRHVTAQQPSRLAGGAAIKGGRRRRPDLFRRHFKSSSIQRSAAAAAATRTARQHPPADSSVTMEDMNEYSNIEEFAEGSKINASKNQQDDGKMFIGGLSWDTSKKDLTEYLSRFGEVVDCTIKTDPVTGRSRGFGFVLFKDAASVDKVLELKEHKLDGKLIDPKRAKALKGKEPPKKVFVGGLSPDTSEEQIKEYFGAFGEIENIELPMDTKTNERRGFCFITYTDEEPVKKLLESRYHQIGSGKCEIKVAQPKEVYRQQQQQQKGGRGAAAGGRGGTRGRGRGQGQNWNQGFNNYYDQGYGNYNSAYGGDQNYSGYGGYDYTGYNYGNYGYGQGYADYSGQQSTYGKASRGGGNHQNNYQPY

| Target | log2 fold change (erlotinib) | log2 fold change [1] | log2 fold change [2] | log2 fold change [3] | log2 fold change [4] | log2 fold change [5] | log2 fold change [6] | log2 fold change [7] | log2 fold change [8] | log2 fold change (IRAK-1-4 Inhibitor I) | log2 fold change (ibrutinib) | log2 fold change [9] | log2 fold change (ralimetinib) | log2 fold change [10] | log2 fold change [11] | log2 fold change [12] | log2 fold change [13] | log2 fold change [14] | log2 fold change [15] | log2 fold change [16] |
| --- | --- | --- | --- | --- | --- | --- | --- | --- | --- | --- | --- | --- | --- | --- | --- | --- | --- | --- | --- | --- |
| IARS2 (UniProt Q9NSE4) | -0.025 | 0.014 | 0.026 | 0.005 | 0.013 | -0.007 | -0.043 | -0.01 | 0.054 | 0.016 | -0.006 | -0.008 | -0.005 | 0.007 | -0.025 | -0.031 | 0.016 | 0.005 | 0.013 | -0.031 |
| IMPACT (UniProt Q9P2X3) | -0.03 | 0.13 | 0.014 | 0.083 | 0.043 | 0.056 | 0.001 | 0.06 | -0.082 | -0.076 | -0.19 | -0.075 | 0.061 | 0.001 | -0.065 | 0.289 | 0.034 | 0.146 | 0.14 | -0.052 |
| GTF2H4 (UniProt Q92759) | -0.013 | -0.049 | -0.013 | 0.037 | -0.059 | -0.001 | 0.141 | 0.056 | -0.004 | -0.044 | 0.039 | 0.003 | 0.058 | -0.006 | 0.021 | 0.054 | -0.014 | -0.015 | 0.052 | 0.037 |
| HMGB2 (UniProt P26583) | -0.007 | 0.039 | 0.007 | 0.008 | -0.017 | 0.046 | 0.013 | 0.014 | -0.008 | -0.026 | -0.038 | 0.012 | -0.034 | 0.026 | 0.014 | -0.013 | -0.001 | -0.035 | 0.015 | -0.004 |
| GSTP1 (UniProt P09211) | -0.008 | 0.035 | -0.024 | 0.036 | 0.08 | -0.002 | 0.007 | -0.022 | -0.022 | 0 | -0.012 | 0.042 | 0.011 | -0.003 | 0.021 | -0.011 | 0.036 | -0.025 | 0.003 | -0.003 |
| HDAC6 (UniProt Q9UBN7) | -0.025 | -0.002 | -0.025 | -0.006 | -0.014 | -0.042 | -0.034 | -0.001 | -0.023 | 0.008 | -0.051 | 0.003 | -0.024 | -0.041 | -0.014 | -0.036 | -0.002 | 0.008 | -0.01 | 0.01 |
| KCTD20 (UniProt Q7Z5Y7) | 0.072 | -0.145 | -0.006 | 0 | 0.001 | 0.063 | 0.038 | 0.081 | 0.083 | 0.048 | 0.109 | 0.071 | 0.099 | -0.009 | 0.044 | 0.062 | 0.034 | -0.001 | 0.105 | -0.051 |
| IRAK4 (UniProt Q9NWZ3) | -0.03 | -0.071 | -0.037 | -0.019 | 0.037 | 0.015 | 0.223 | 0.3 (active) | -0.037 | 0.006 | 0 | 0.195 | 0 | -0.018 | -0.01 | -0.018 | -0.011 | -0.018 | 0.008 | -0.041 |
| KDM1A (UniProt O60341) | -0.005 | 0.106 | 0.021 | 0 | -0.006 | -0.019 | -0.071 | -0.019 | -0.009 | -0.003 | 0.007 | -0.011 | 0.018 | -0.016 | 0.019 | -0.004 | 0.003 | -0.004 | 0.044 | 0.003 |
| HNRNPDL (UniProt O14979) | -0.013 | 0.026 | 0.009 | -0.008 | 0.024 | 0.038 | 0.008 | 0.006 | 0.014 | -0.008 | 0 | -0.692 (active) | -0.027 | 0.014 | -0.011 | 0.013 | -0.016 | 0.111 | -0.011 | 0 |
| INTS5 (UniProt Q6P9B9) | 0.002 | -0.061 | -0.082 | -0.04 | 0.068 | -0.072 | -0.098 | -0.001 | 0.247 | -0.015 | 0.051 | 0.056 | 0.051 | -0.038 | -0.06 | -0.013 | 0.021 | 0 | 0.039 | 0.003 |
| GSTCD (UniProt Q8NEC7) | 0.041 | -0.017 | -0.037 | 0.033 | -0.027 | 0.012 | -0.021 | -0.028 | 0.005 | -0.055 | 0.057 | -0.01 | 0.033 | -0.023 | -0.038 | 0.044 | -0.04 | 0.051 | -0.003 | 0.011 |
